Laboratory results from article PMC5540273 (PLoS ONE, 2017).

What was measured:
Details in all cases: concentration: 1 μM, replicates: in singlicate; n = 1
[1] = system: PAK2
[2] = system: PAK3
[3] = system: PAK4
[4] = system: PAK6
[5] = system: PAK7
[6] = system: T1, PCTK1
T1 construct: gene CDK16

[7] = system: T2, PCTK2
T2 construct: gene CDK17

[8] = system: T3, PCTK3
T3 construct: gene CDK18

[9] = system: PDGFRA
[10] = system: PDGFRB
[11] = system: PDPK1
[12] = system: PFTAIRE2
[13] = system: T4, PFTK1
T4 construct: gene CDK14

[14] = system: PHKG1
[15] = system: PHKG2
[16] = system: PIK3C2B
[17] = system: PIK3C2G
[18] = system: PIK3CA
[19] = system: PIK3CB
[20] = system: PIK3CD
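Note: KINOMEscan kinase panel screen.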

| SMILES | %Inh [1] | %Inh [2] | %Inh [3] | %Inh [4] | %Inh [5] | %Inh [6] | %Inh [7] | %Inh [8] | %Inh [9] | %Inh [10] | %Inh [11] | %Inh [12] | %Inh [13] | %Inh [14] | %Inh [15] | %Inh [16] | %Inh [17] | %Inh [18] | %Inh [19] | %Inh [20] |
| --- | --- | --- | --- | --- | --- | --- | --- | --- | --- | --- | --- | --- | --- | --- | --- | --- | --- | --- | --- | --- |
| Cc1nc(N(C)[C@H]2CN(C(=O)CC#N)CC[C@H]2C)c2cc[nH]c2n1 | 0% | 0% | 0% | 2% | 15% | 0% | 0% | 0% | 0% | 0% | 0% | 0% | 0% | 0% | 13% | 0% | 10% | 0% | 0% | 12% |
| Fc1cccc(CSc2nnc(-c3ccc4c(c3)CCO4)o2)c1 | 62% | 19% | 23% | 35% | 5% | 18% | 1% | 0% | 26% | 0% | 0% | 10% | 0% | 1% | 0% | 1% | 17% | 10% | 14% | 0% |
| CN(C)c1cc(-c2ccc3c(N)n[nH]c3c2)nc(N)n1 [GSK2219329] | 0% | 0% | 0% | 0% | 15% | 0% | 0% | 0% | 0% | 9% | – | 0% | 11% | 0% | 0% | 0% | 0% | 0% | 0% | 0% |
| C[C@@H]1CC[C@H](C(=O)NC2CCCCC2)CN1c1cc(-c2ccc3c(N)n[nH]c3c2)nc(N)n1 [GSK2291363] | 17% | 0% | 0% | 3% | 17% | 2% | 10% | 32% | 0% | 34% | 95.3% | 26% | 27% | 0% | 17% | 0% | 0% | 0% | 0% | 0% |
| CCC(=O)c1c(-c2ccccc2)c2cc(Cl)ccc2c(=O)n1Cc1cc(S(C)(=O)=O)n(CC(N)=O)n1 | 5% | 0% | 5% | 1% | 0% | 0% | 0% | 13% | 0% | 10% | 31% | 0% | 11% | 0% | 0% | 0% | 0% | 0% | 0% | 0% |
| Cl.NS(=O)(=O)c1cccc(Nc2cc(-c3ccc(F)cc3)n[nH]2)c1 [GW824645] | 26% | 0% | 0% | 4% | 0% | 0% | 13% | 5% | 75% | 96.1% | 0% | 24% | 9% | 0% | 0% | 0% | 0% | 11% | 0% | 0% |
| COc1cc(Nc2nccc(N3CCC(NC(=O)C4COc5ccccc5O4)C3)n2)cc(OC)c1OC (stereo not shown) [GSK1379761] | 0% | 10% | 0% | 0% | 3% | 4% | 0% | 10% | 1% | 45% | 2% | 2% | 26% | 12% | 18% | 10% | 0% | 0% | 0% | 42% |
| COc1ccc(Nc2nccc(N3CCC(NS(=O)(=O)c4ccc(NC(C)=O)cc4)C3)n2)cc1 (stereo not shown) [GSK1379729] | 0% | 7% | 0% | 0% | 0% | 0% | 0% | 6% | 23% | 15% | 9% | 17% | 20% | 18% | 0% | 7% | 6% | 4% | 0% | 27% |
| Cc1ccccc1COc1cc(-n2cnc3cc(Cl)ccc32)sc1C(N)=O [GW813349] | 0% | 0% | 0% | 1% | 0% | 15% | 0% | 0% | 1% | 0% | 0% | 0% | 0% | 0% | 0% | 24% | 17% | 21% | 0% | 0% |
| COC(=O)c1c(-c2ccccc2)c2cc(C)ccc2c(=O)n1Cc1ccccc1 | 20% | 1% | 0% | 10% | 0% | 0% | 0% | 0% | 42% | 90% | 0% | 0% | 2% | 0% | 15% | 0% | 0% | 0% | 0% | 0% |
| Cc1nnc(-c2ccc3ncn(-c4ccc(S(C)=O)cc4)c3c2)o1 (stereo not shown) | 14% | 0% | 2% | 4% | 2% | 0% | 0% | 14% | 17% | 30% | 0% | 12% | 14% | 0% | 0% | 0% | 0% | 0% | 2% | 38% |
| O=C(Nc1n[nH]c2nc(-c3ccccc3)c(Cl)cc12)C1CC1 [SB-734909] | 0% | 23% | 0% | 0% | 7% | 0% | 0% | 30% | 46% | 97% | 0% | 0% | 6% | 0% | 7% | 35% | 10% | 12% | 13% | 17% |
| CCS(=O)(=O)c1ccc(OC)c(Nc2ncc(-c3ccc(F)cc3)o2)c1.Cl [GW591947] | 13% | 0% | 0% | 0% | 14% | 4% | 0% | 16% | 0% | 24% | 0% | 9% | 1% | 0% | 0% | 0% | 0% | 0% | 0% | 0% |
| Cn1c(=O)c(F)c(Nc2ccc(I)cc2F)c2c(=O)n(OC[C@H](O)CO)cnc21 | 7% | 1% | 8% | 20% | 0% | 0% | 11% | 5% | 0% | 11% | 21% | 2% | 0% | 23% | 0% | 0% | 0% | 0% | 0% | 0% |
| Cc1cc(Nc2nc(-c3cccc(C)n3)nc3ccccc23)ccn1 [GW872411] | 15% | 0% | 0% | 0% | 17% | 0% | 0% | 0% | 0% | 0% | 0% | 0% | 10% | 0% | 0% | 0% | 0% | 0% | 0% | 0% |
| CCn1c(-c2ccoc2)nc2cnccc21 [SB-733887] | 19% | 0% | 0% | 0% | 0% | 9% | 0% | 1% | 63% | 9% | 0% | 15% | 0% | 0% | 0% | 6% | 0% | 0% | 0% | 0% |
